Compound activity deposited in PubChem BioAssay by several laboratories.
Mot1-301 SUMO: inhibitors of SUMOylation pathway: yeast Mot1-301 growth rescue; S. cerevisiae Mot1-301 growth rescue, ATP luminescence, 38.5C; percent above DMSO median, 100 means doubled; growth rescue, % at 18.8 µM; actives 1% (n = 320,000); AID 2716;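 active = every valid replicate shows activation above 250% relative to neutral control wells; inactive = the rest, any valid replicate at or below 250%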;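 note: OY570 slx delta 5 strain wells were the positive control but not used for scaling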
ALR inh: human ALR oxidase inhibition via reduced H2O2. P55789. purified ALR, DTT oxidation, H2O2 HRP-luminol luminescence. inhibition, % (no concentration beside the values). actives 3.8% (n = 290,000);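 active = mean replicate inhibition above about 79%, with every replicate also reaching it, limit read from the data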
Bfl-1 A1 inh: inhibitors of the anti-apoptotic protein A1, read as caspase activation; caspase activation, % (no concentration beside the values); MEF A1-2A-BIM cells, Caspase-Glo 3/7 luminescence, 3 h; percent of clofoctol response, vehicle zero; actives 0.066% (n = 330,000);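 active = over half of replicate activation scores above 10%, or exactly half above 10 with the replicate mean above 10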
AHR activator: human AHR activation; AHR-responsive luciferase reporter cells, luminescence; activation, % at 5 µM; actives 2.5% (n = 320,000); in the data active = activation above about 47%;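 note: 0% = vehicle wells and 100% = reference agonist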
VLA-4 inh: inhibition in a human VLA-4 binding assay. actives 0.2% (n = 330,000). VLA-4 expressing cells, ligand binding flow cytometry. P13612. inhibition, % (about 7 µM as worked out from the volumes in the protocol); in the data active = inhibition above about 50%
Efflux pump mplx: inhibitors of Candida antifungal efflux pumps expressed in yeast; S. cerevisiae Candida pump triplex, Nile Red efflux; inhibition, % at 10 µM; actives 0.44% (n = 330,000);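 active = plate passing quality check with inhibition over a set limit, or well fluorescence over plate mean plus 4 SD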;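 note: Nile Red retained in pooled yeast measured as flow cytometry median fluorescence; 0% = buffer negative control and 100% = Enniatin B positive control; higher means more Nile Red kept so more efflux inhibition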
* = called active by the depositor; x = no result given. Hits are enriched below; roughly 7.2% of the tested compounds scored in any of these assays.

SMILES	Mot1-301 SUMO	ALR inh	Bfl-1 A1 inh	AHR activator	VLA-4 inh	Efflux pump mplx
O=C(OC1CCOC1=O)c1ccc(S(=O)(=O)N2CCCCCC2)cc1 (stereo not drawn)	-11	3	1	-2	4	0
N#C/C(=C(/O)COC(=O)c1ccc(C#N)cc1)c1nc2ccccc2s1	-10	4	0	122*	-26	0
CCN(CCCNS(=O)(=O)c1ccc2c(c1)CCN2C(C)=O)c1cccc(C)c1	-1	97*	-1	3	12	0
COc1ccc(-c2cc(-c3ccccc3)nc(SCC(=O)Nc3ncc(C)s3)c2C#N)cc1	116	-1	0	6	-17	0
O=C(O)COc1ccc(-c2nc(-c3ccccc3)c(-c3ccccc3)[nH]2)cc1	-14	99*	0	-2	5	0
COc1ccc(N2CCN(Cc3nc4ccccc4n3C)CC2)cc1	17	89*	1	23	3	0
O=C(NCC(c1cccs1)N1CCOCC1)c1ccccc1NS(=O)(=O)c1ccc(Cl)c([N+](=O)[O-])c1 (stereo not drawn)	-24	-17	0	6	8	0
CC(C)C(CCN1C(=O)c2ccccc2C1=O)c1ccco1 (stereo not drawn)	-4	90*	0	-2	1	0
NS(=O)(=O)c1ccc(CCNC(=O)C(=O)C2C(=O)Nc3ccccc32)cc1 (stereo not drawn)	60	27	1	33	9	0
CCCCOc1ccc(-c2nc(/C=N/c3nccs3)c(O)o2)cc1	21	4	0	1	-4	0
CCNC(=S)/N=C(\N)Nc1nc(C)c2cc(C)ccc2n1	-22	3	0	77*	-2	0
CCN(CC)c1ccc(C(=O)Nc2ccccc2)cc1[N+](=O)[O-]	-8	-3	0	53*	4	0
CC(C)(C)c1ccc(CNC(=O)C2CCCN2C(=O)Nc2ccccc2)cc1 (stereo not drawn)	-18	-11	0	3	9	0
Cc1cccnc1NC(=O)CCNS(=O)(=O)c1ccc2c(c1)c(=O)n(C)c(=O)n2C	2	-9	0	0	12	0
CCOC(=O)N1CCN(C(=O)CSCc2ccc(Br)cc2)CC1	10	-21	1	4	-5	0
COc1ccc(CCNC(=O)CSc2nc3ccsc3c(=O)n2CC2CCC(C(=O)O)CC2)cc1OC (stereo not drawn)	-6	0	1	2	-2	0
O=C(O)CN1C(=O)/C(=C\c2ccccc2OCc2ccc(Cl)cc2)SC1=S	97	58	0	59*	13	0
CS(=O)(=O)Nc1ccc(C(=O)Nc2ccc(S(=O)(=O)N3CCCC3)cc2)cc1	5	-22	0	0	-1	0
CCN(CC)CCCn1c2c(c(SCC(=O)Nc3ccccc3Cl)nc1=O)CCC2	-3	98*	0	-1	9	0
O=C(NCC1CCCO1)c1cc(S(=O)(=O)Nc2ccc(Br)cc2)ccc1Cl (stereo not drawn)	-14	-8	-1	0	21	0
Cc1nn2c(NCCOCCO)c3c(nc2c1-c1ccccc1)CCCC3	4	86*	1	x	14	0
Cc1cnc(NC(=O)CSc2ccccc2)s1	-16	-4	0	4	21	0
Cc1ccc(-c2nc3ncccn3c2NC2CCCCC2)o1	-7	99*	1	9	15	0
CCOc1ccc(OCCC(=O)OCC(=O)NC(C)c2ccccc2)cc1 (stereo not drawn)	9	-8	0	0	4	0
O=C(Nc1c(F)c(F)c(F)c(F)c1F)NC1CCCCC1	699*	-1	0	0	11	0
SMILES	Mot1-301 SUMO	ALR inh	Bfl-1 A1 inh	AHR activator	VLA-4 inh	Efflux pump mplx
CC(=O)NC(Cc1cccc(F)c1)C(=O)NC1CCN(c2ncccc2[N+](=O)[O-])CC1 (stereo not drawn)	-17	x	1	1	57*	0
Clc1ccccc1Nc1nc(-c2ccncc2)nc2ccccc12	7	-1	0	15	9	0
Nc1ccc(S(=O)(=O)c2ccc(Cl)cc2)cc1	-22	-4	1	0	0	0
Cc1ccc(NC(=O)CSc2nc3nn(-c4ccccc4)c(=O)c-3c3n2CCCCC3)cc1F	13	x	1	-2	4	0
COCC(=O)NNC(=S)Nc1cccc(C)c1C	-11	x	0	0	4	0
O=C(CSC1CC(=O)N(CCc2ccccc2)C1=O)Nc1cccc(Cl)c1 (stereo not drawn)	314*	99*	1	-1	19	0
COc1cccc(CC2(CO)CCCN(Cc3sc(N4CCCC4)nc3Cl)C2)c1 (stereo not drawn)	-16	9	2	1	9	0
O=C(Cc1cccc2ccccc12)NCC(=O)Nc1ccccc1F	-9	-12	0	10	-5	0
Cc1cccc(Nc2nc(C)nc3c2oc2ccccc23)c1	18	-3	0	48*	12	0
COc1ccc(C(=O)Nc2ccccc2C(=O)Nc2cccc(C)n2)cc1	3	-5	-5	25	-11	0
COc1ccccc1/C=C\C=N\NC(=O)CCn1nnc2ccccc21	2	-1	0	74*	10	0
Cc1ccc(O)c(-c2cc(-c3cccc(Br)c3)n[nH]2)c1	280*	9	2	70*	18	0
CC(C)Cc1csc(NC(=O)c2ccc(Cl)cc2)c1C(=O)O	-10	12	-8	9	14	-1
COC(=O)c1ccccc1NC(=O)c1ccco1	4	-3	0	5	10	0
Cc1cccc(C)c1NC(=O)CCCSc1nnc(-c2ccc(F)cc2)n1-c1ccccc1	7	96*	0	12	11	0
Cc1sc2ncnc(N/N=C/c3cccc(O)c3)c2c1C	-9	11	2	11	18	0
COc1ccc(OC)c(Nc2cc(C)c3ccccc3n2)c1	2	-36	-1	49*	-8	0
Cc1cc(C)n(CCC(=O)N/N=C/c2ccc(O)cc2)n1	-4	99*	0	3	-17	0
COc1ccccc1C(=O)Nc1sc2c(c1C(=O)NCc1ccco1)CCCC2	3	3	0	12	4	0
CCC(C)(C)C1CCC2(CC1)NC(CO)(CO)CO2 (stereo not drawn)	14	-3	1	-1	1	0
CCOC(=O)CNC(=S)N(CCCN1CCCC1)Cc1cccs1	16	99*	-1	-7	2	0
C#CCOCCOCCOCCNc1nc(N2CCN(C(=O)CCCCCCCCCCNC(=O)[C@H](CO)n3cc(CCCSC)nn3)CC2)nc(N2CCN(C(=O)CCCCCCCCCCNC(=O)[C@@H]([C@H](C)O)n3cc(C)nn3)CC2)n1	-12	-6	1	-2	-1	0
